The results in this text go back to PubChem BioAssay (NCATS).

A short description of the test: High-throughput drug toxicity screening in the BPDCN cell line Gen2.2 (AID 1224824). Particulars: Gen2.2 BPDCN cells; at 45.8 µM (top of the series) unless noted. The source says: Blastic plasmacytoid dendritic cell neoplasm (BPDCN) is a rare, aggressive and largely incurable hematologic malignancy originating from plasmacytoid dendritic cells (pDCs). Although an initial response to chemotherapy is common, BPDCN prognosis is extremely poor and most patients relapse with drug-resistant disease leading to a median overall survival of ~1 year after diagnosis. To explore novel potential therapeutic strategies in BPDCN, we performed a high-throughput drug toxicity screening in BPDCN cell liens, using of a library of 1,912 small molecules, enriched for compounds that are either approved or in early stages of development for cancer therapy.
A total of 500 exponentially growing Gen2.2 cells were seeded per well in 5 uL of media (RPMI + Glutamine, without phenol red plus10% FBS and 1X Pen/Strep) into 1536-well solid white high base tissue culture treated Greiner One Bio Plates (789173-F), using a multidrop combi dispenser and a small sterile cassette. Compounds and controls totaling 23nL per well (negative control DMSO and positive control 9.2 uM Bortezomib-final) were immediately added to the plates using a 1536 head pin tool from Kalypsys. The plates were then covered with stainless steel gasket lids from Kalypsys and incubated for 48 hours at 37C under 95% relative humidity with 5% CO2. After 48 hours, the plates were removed and allowed to reach room temperature before 3 uL of Cell Titer Glo reagent (Promega) were added using an Aurora Flying Reagent Dispenser Bioraptor. The plates were then spun at 1000 rpms to remove bubbles and incubated for 15 minutes at room temperature before reading on a ViewLux using a luminescent filter with a 10 second exposure. The relative luciferase units were used to calculated percent activity using DMSO as 100% and Bortezomib as 0%.
With `Oc1ccc(C2=Cc3ccc(O)cc3OC2)cc1`, the cell viability, % of control (lower = more cytotoxic) came out at 16.5%.
Take `Clc1ccc(-c2nc3sccn3c2C=NOCc2ccc(Cl)c(Cl)c2)cc1`: the cell viability, % of control (lower = more cytotoxic) is 111%.
Consider `CC=CC(=O)N(CC)c1ccccc1C`, for which the cell viability, % of control (lower = more cytotoxic) came to 116%.
The same measure for `CC(=Cc1ccccc1)C=C1SC(=S)N(CC(=O)O)C1=O`: 124%.
For `O=C1Nc2ccc(Cl)cc2C(C#CC2CC2)(C(F)(F)F)O1` (stereo not given), the cell viability, % of control (lower = more cytotoxic) was 75.6%.
The same measure for `COc1ccc(-c2oc3c(CC=C(C)C)c(OC4O[C@H](CO)[C@@H](O)[C@H](O)[C@@H]4O)cc(O)c3c(=O)c2OC2O[C@@H](C)[C@H](O)[C@@H](O)[C@@H]2O)cc1` (stereo not given in full): 68.1%.
The same measure for `O=c1c(-c2ccc(O)cc2)coc2cc(O)ccc12`: 119%; for `Cc1cc(OCCCc2c(C(=O)O)n(Cc3cccnc3)c3c(-c4c(COc5ccc(N6CCN([S+](C)(=O)[O-])CC6)cc5)nn(C)c4C)cccc23)cc(C)c1Cl`: 62.9%.
Regarding `OC[C@H]1O[C@@H](Oc2cc(O)cc(C=Cc3ccc(O)cc3)c2)[C@H](O)[C@@H](O)[C@H]1O`, the cell viability, % of control (lower = more cytotoxic) is 71.3%.
As for `O=C1NC(=O)C(=Cc2ccc3nccnc3c2)S1`, the figure is 31% [at 23.2 µM]; as for `N#C[C@H]1C[C@H]2C[C@@H]2N1C(=O)[C@@H](N)C12CC3CC(CC(O)(C3)C1)C2`, 112%; as for `CC[C@@H]1C=C(C)C[C@H](C)C[C@H](OC)[C@H]2O[C@@](O)(C(=O)C(=O)N3CCCC[C@@H]3C(=O)O[C@H](C(C)=C[C@@H]3CC[C@H](Cl)[C@H](OC)C3)[C@H](C)[C@@H](O)CC1=O)[C@H](C)C[C@H]2OC`, 12.7%.
Take `O=C(N[C@@H](c1ccccc1)[C@@H]1CCCCN1)c1cccc(C(F)(F)F)c1Cl`: the cell viability, % of control (lower = more cytotoxic) turned out to be 87.4%.
The same measure for `Clc1ccc(C(c2ccc(Cl)cc2)n2cc[n+](CC(OCc3ccc(Cl)cc3Cl)c3ccc(Cl)cc3Cl)c2)cc1` (stereo not given): 1.6%; for `C[N+]1(C)[C@@H]2CC(OC(=O)[C@H](CO)c3ccccc3)C[C@H]1[C@H]1O[C@@H]12` (stereo not given in full): 112%.
With `CCCCCNC(=O)N1CCC(CN(Cc2ccc(Cl)cc2)Cc2ccc([N+](=O)[O-])s2)C1` (stereo not given), the cell viability, % of control (lower = more cytotoxic) came to 15.7%.
On to `CC1(C)Cc2c(sc(NC(=S)NC(=O)c3ccccc3)c2C(=O)O)CO1`, for which the cell viability, % of control (lower = more cytotoxic) amounted to 100%.
On to `O=c1c(-c2ccc(O)cc2)coc2cc(OC3O[C@H](CO)[C@H](O)[C@H](O)[C@H]3O)cc(O)c12` (stereo not given in full), for which the cell viability, % of control (lower = more cytotoxic) is 74.8%.
As for `COc1ccc(-c2coc3cc(O)cc(O)c3c2=O)cc1`, the figure is 308%; as for `COc1ccc(-c2nc(N3CCOCC3)c3sc(CN(C)c4ncc(C(=O)NO)cn4)cc3n2)cn1`, 8.39%.
The same measure for `O=C(O)c1ccccc1C(=O)Nc1ccc(-c2ccccc2)cc1`: 156%.
With `c1cc(-c2sc(-c3ccncc3)c(-c3ccncc3)c2-c2ccncc2)ccn1`, the cell viability, % of control (lower = more cytotoxic) amounted to 64.5%.
As for `O=C(OCC#CCSc1nnc(-c2cccc3ccccc23)o1)c1cc2ccccc2s1`, the figure is 91.8%.
As to `O=c1cc(-c2ccccc2)oc2cc(O)c(O)c(O)c12`, the cell viability, % of control (lower = more cytotoxic) was 151%.
The same measure for `COc1ncc(-c2ccc3nccc(-c4ccnnc4)c3c2)cc1NS(=O)(=O)c1ccc(F)cc1F`: 3.44%; for `Cc1c(O)cccc1C(=O)N[C@@H](CSc1ccccc1)[C@H](O)CN1C[C@H]2CCCC[C@@H]2C[C@@H]1C(=O)NC(C)(C)C`: 66.8%; for `C=C1C(=O)OC(CCCCCCCC)C1C(=O)O` (stereo not given): 15.6%.
As for `O=C(Nc1c(Cl)cncc1Cl)c1ccc(OC(F)F)c(OCC2CC2)c1`, the cell viability, % of control (lower = more cytotoxic) worked out at 134%.
The same measure for `CCOC1OC(=O)C[C@H]1NC(=O)[C@@H]1CCCN1C(=O)[C@@H](NC(=O)c1ccc(N)c(Cl)c1)C(C)(C)C` (stereo not given in full): 49.8%; for `CC(C)n1nc(-c2ccc3oc(N)nc3c2)c2c(N)ncnc21`: 1.63%; for `CN1C[C@H]2c3ccccc3Oc3ccc(Cl)cc3[C@@H]2C1`: 54.1%.
On to `CC(C)(C)OC(=O)N[C@H]1CCCCCC=C[C@@H]2C[C@@]2(C(=O)NS(=O)(=O)C2CC2)NC(=O)[C@@H]2C[C@@H](OC(=O)N3Cc4cccc(F)c4C3)CN2C1=O`, for which the cell viability, % of control (lower = more cytotoxic) stood at 46.5%.
With `CC[C@@]1(O)C[C@H](O[C@H]2C[C@H](N(C)C)[C@H](O[C@H]3C[C@H](O)[C@H](O[C@H]4CCC(=O)[C@H](C)O4)[C@H](C)O3)[C@H](C)O2)c2c(cc3c(c2O)C(=O)c2c(O)cccc2C3=O)[C@@H]1C(=O)OC`, the cell viability, % of control (lower = more cytotoxic) came out at 5.55%.
As to `CC1(C)CCC[C@@]2(C)[C@@H]1CC[C@@]1(C)OC(=O)C[C@H]21`, the cell viability, % of control (lower = more cytotoxic) is 95%.
As for `COc1ccc2c(Oc3ccc(NC(=O)c4c(C)n(CC(C)(C)O)n(-c5ccccc5)c4=O)nc3)ccnc2c1`, the figure is 29.7%; as for `C[C@H](NC(=O)c1sccc1OCc1ccc(Cl)cc1)c1ccccc1`, 181%; as for `O=C(NC1CCOCC1)c1ccc(-c2cc(-c3cn[nH]c3-c3ccccn3)ccn2)cc1`, 724%.
As for `N[C@H](CSC(c1ccccc1)(c1ccccc1)c1ccccc1)C(=O)O`, the figure is 68.6%; as for `CCc1ccc(OCc2ccccc2C(=O)Nc2ccc3nc(C)cc(N)c3c2)cc1`, 7.97%.
In the case of `Cc1ccc(C(=O)Nc2cccc(C(F)(F)F)c2)cc1Nc1nc(-c2cccnc2)nc2c1cnn2C`, the cell viability, % of control (lower = more cytotoxic) was 6.02%.
